From PubChem BioAssay (NCATS)
Inconclusive results are not listed. A number with no mark means an inactive call. Active and inactive are the calls of the source. Calls follow the shape of the dose curve; as a rule, active = well fitted activation curve with a large enough effect; inconclusive = small, poorly fitted or top-dose-only effect; inactive = no such curve, though single readings can be large or run the other way.
Potency is read from the fitted curve at half-maximal effect.

Each compound was assayed against Cellular tumor antigen p53 (Homo sapiens) (UniProt P04637) (assay: Primary qHTS for small molecule compounds that upregulate eGFP-tagged delta133p53alpha (in N-terminal) cells. (AID 2060322; also: nearly all actives have a fitted effect of over 75% in size;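 as to activation: cells pre-induced with doxycycline then dosed without doxycycline; series mostly up to about 56 µM; 0% = DMSO vehicle and 100% = reference activator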)). Conditions: NCI-H358 eGFP-delta133p53alpha fluorescence, 24 h; activation: hits give high values.
Chain of Cellular tumor antigen p53 (Homo sapiens) (P04637 whole entry, looked up): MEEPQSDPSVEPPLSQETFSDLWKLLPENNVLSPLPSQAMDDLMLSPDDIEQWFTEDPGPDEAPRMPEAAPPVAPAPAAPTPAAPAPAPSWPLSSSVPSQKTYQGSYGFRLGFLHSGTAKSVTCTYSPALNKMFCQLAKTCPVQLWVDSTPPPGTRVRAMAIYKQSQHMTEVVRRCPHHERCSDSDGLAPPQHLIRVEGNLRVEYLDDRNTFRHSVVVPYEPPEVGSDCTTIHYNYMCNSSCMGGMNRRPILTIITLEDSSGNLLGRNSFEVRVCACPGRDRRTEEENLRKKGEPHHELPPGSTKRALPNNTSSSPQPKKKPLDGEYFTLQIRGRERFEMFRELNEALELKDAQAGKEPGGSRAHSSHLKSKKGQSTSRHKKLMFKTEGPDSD
Procedure, shortened: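 NCI-H358 cells pre-induced 24 h with 10 ng/ml doxycycline for eGFP-delta133p53alpha, plated dox-free and exposed 24 h at 37C to titrated compounds. Fixed, Hoechst-stained; gated GFP peak intensity by laser scanning cytometry, normalized to DMSO (0%) and 57.5 uM 5-azacytidine (100%).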
Work on COc1ccc(S(=O)(=O)Nc2nnc(CC(C)C)s2)cc1 yielded an activation of -11.7%. CC(C)N=C(N)/N=C(\N)Nc1ccc(Cl)cc1 was tested, and the activation was 0.837%. CC[C@H]1OC(=O)[C@H](C)C(=O)[C@H](C)[C@@H](O[C@H]2O[C@H](C)C[C@H](N(C)C)[C@@H]2O)[C@](C)(OC)C[C@@H](C)C(=O)[C@H](C)[C@H]2N(CCCCn3cnc(-c4cccnc4)c3)C(=O)O[C@]12C gave an activation of 1.46%. Compound CC1(C)OC(=O)Nc2ccc(Br)cc21 has an activation of 3.95%. For CCOC(=O)NNc1nncc2ccccc12, the activation was 20.1%. Nc1ccc(-c2ccc3ccccc3n2)cc1 showed an activation of 29.5%. CCCCCCCCOc1ccc(C(=O)c2ccccc2)c(O)c1 showed an activation of -2.82%. CC1(C)[C@H]2CC[C@]3(C)[C@@H](C(=O)C=C4[C@@H]5C[C@@](C)(C(=O)O)CC[C@]5(C)CC[C@]43C)[C@@]2(C)CC[C@@H]1O showed an activation of 3.97%. C[C@@H](c1ncncc1F)C(O)(Cn1cncn1)c1ccc(F)cc1F (stereo not given in full) showed an activation of -2.82%. For Nc1ccc(S(=O)(=O)Nc2ccccc2)cc1, the activation was -15.9%. Compound Cc1ncc(CO)c(CN)c1O has an activation of 16.4%. With O=C(NC1CCN(CCc2c[nH]c3ccccc23)CC1)c1ccccc1 the activation was 2.51%. With O=C1Cc2cc(Cl)ccc2N1 the activation was 5.08%. Work on Nc1ccc(C(=O)Oc2ccccc2)c(O)c1 yielded an activation of -3.35%. With COC(=O)c1ccccc1C(=O)c1ccc(OCCN2CCCCC2)cc1 the activation was -14.1%. CO[C@@H]1[C@@H](OC)[C@H](C)[C@@](O)(CC(=O)O)O[C@H]1[C@H](C)[C@H]1O[C@@]2(CC[C@@](C)([C@H]3CC[C@@](C)([C@@H]4O[C@@H]([C@H]5O[C@](C)(O)[C@H](C)C[C@@H]5C)C[C@@H]4OC4C[C@H](OC)[C@@H](OC)[C@H](C)O4)O3)O2)C[C@H](O)[C@H]1C (stereo not given in full) was tested, and the Potency was 8.71 µM (active). CCC(C(=O)OCCN(CC)CC)c1ccccc1 (stereo not given) showed an activation of -1.67%. With O=C1C(O)=C(O)C(=O)C(O)=C1O the activation was -14.1%. With Cc1ccc(-c2ccccc2C#N)cc1 the activation was -11.9%. In the case of NC(=Nc1ccccc1)Nc1ccccc1, the activation is reported as 7.53%. In the case of N#CC1(c2ccc(F)cc2)CCC(=O)CC1, the activation is reported as -18.6%. For CCCCOc1cc(C(=O)NCCN(CC)CC)c2ccccc2n1, the activation was 0%. For CCN[C@@H]1C[C@H](N)[C@@H](OC2OC(CN)=CCC2N)[C@H](O)[C@H]1O[C@H]1OC[C@](C)(O)[C@H](NC)[C@H]1O (stereo not given in full), the activation was 1.67%. Compound c1ccc2sc(SN3CCOCC3)nc2c1 has an activation of 8.37%. CCc1c(C)nc2c(-c3cnn(-c4cc(CO)ccn4)c3)c[nH]n2c1=O showed an activation of 5.67%. NC(=O)Cc1cccc(C(=O)c2ccccc2)c1N showed an activation of 9.6%. In the case of CO[C@@]1(NC(=O)CSC[C@@H](N)C(=O)O)C(=O)N2C(C(=O)O)=C(CSc3nnnn3C)CS[C@@H]21, the activation is reported as 13.4%. For Nc1ccc(S(=O)(=O)Nc2cnc3ccccc3n2)cc1, the activation was -24.3%. Compound CC=CC[C@@H](C)C(=O)[C@H]1C(=O)N[C@@H](C(C)C)C(=O)N(C)CC(=O)N(C)[C@@H](CC(C)C)C(=O)N[C@@H](C(C)C)C(=O)N(C)[C@@H](CC(C)C)C(=O)N[C@@H](C)C(=O)N[C@H](C)C(=O)N(C)[C@@H](CC(C)C)C(=O)N(C)[C@@H](CC(C)C)C(=O)N(C)[C@@H](C(C)C)C(=O)N1C has an activation of 34.2%. With COc1ccc2cc1Oc1ccc(cc1)C[C@H]1c3cc(c(OC)cc3CCN1C)Oc1c(OC)c(OC)cc3c1[C@H](C2)N(C)CC3 the activation was -18.2%. With Nc1c(CC(=O)O)cccc1C(=O)c1ccc(Br)cc1 the activation was -3.95%. For O=C1c2c(O)cccc2[C@@H]([C@@H]2O[C@H](CO)[C@@H](O)[C@H](O)[C@H]2O)c2cc(CO)cc(O)c21, the activation was -15.3%. With C#CC(C)(CC)OC(=O)c1ccccc1C(=O)O (stereo not given) the activation was -11.9%. Compound O=C1CCCc2c(O)cccc21 has an activation of -14.1%. For Nc1ccccc1N, the Potency was 17.8 µM (active). CC(CC(C#N)(c1ccccc1)C(C)C)N(C)C (stereo not given) gave an activation of -0.837%. In the case of O=C(O)Cn1c(=O)n(Cc2ccc(Br)cc2F)c(=O)c2ccc(Cl)cc21, the activation is reported as -5.08%. C=C1C(=CC=C2CCCC3(C)[C@@H]([C@H](C)C=CC=CC(O)(CC)CC)CC[C@@H]23)C[C@@H](O)C[C@@H]1O (stereo not given in full) gave an activation of -6.37%. CN(C)CCC[C@@]1(c2ccc(F)cc2)OCc2cc(C#N)ccc21 gave an activation of 15.3%. Compound COCCc1ccc(OCC2CO2)cc1 (stereo not given) has an activation of 7.53%.
